Many of the other results were omitted from the sample, so hits are more common in it than they were.
Sm TGR inh: qHTS Assay for the Inhibitors of Schistosoma Mansoni Peroxiredoxins; 3% of 360,000 active; Potency, µM (highest dose often 114 µM), without a hit: at the highest dose activity change, negative = inhibition, most hits filed as inhibitors; purified TGR, DTNB reduction, TNB absorbance 405 nm; Schistosoma mansoni thioredoxin glutathione reductase (TGR), Q962Y6; also: potency is read from the fitted curve at half-maximal effect; % is scaled to controls: 0 for no effect and ±100 for the full control effect; nearly all actives have a fitted effect of over 60% in size
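TGR 20 nM + NADPH 100 uM (dispensed conc.), cpd preinc 15 min RT; start with NADPH (500 uM addition) then DTNB (15 mM addition). Kinetic TNB absorbance, 405 nm filter. Four-parameter Hill fit across titration.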
TbPYK inhibitor: qHTS of Trypanosoma Brucei Inhibitors. AID 624173, 2012. pyruvate kinase (Trypanosoma brucei), Q57TT1. TbPYK enzyme, Kinase-Glo Plus ATP luminescence, 45 min. Potency, µM (titrated, usually from 76.8 µM), for the others: top-dose activity, negative = inhibition, hits mostly inhibitors. 0.12% of 410,000 active; also: potency is read from the fitted curve at half-maximal effect; % is scaled to controls: 0 for no effect and ±100 for the full control effect; nearly all actives have a fitted effect of over 50% in size
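Luminescence from Kinase-Glo Plus, added after a 45-minute room-temperature reaction, served as the end-point read-out. The enzyme and substrate were preincubated with compound before ADP (130 uM final) initiated turnover. Concentration-effect curves came from normalized qHTS data.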
Shiga toxin inh: A qHTS for Small Molecule Inhibitors of Shiga Toxin; Vero cells, Shiga toxin protein synthesis inhibition reporter; inhibition, % at 38.7 µM; 9.2% of 290,000 active; AID 2315, 2010; in the data active = inhibition mostly above about 28%, no sharp cut-off; inactive = mostly below about 43%; also: 0% is about no effect
LmPK inh: qHTS Assay for Inhibitors of Leishmania Mexicana Pyruvate Kinase (LmPK). purified LmPK, Kinase-Glo ATP luminescence, 1 h. Potency, µM (top dose mostly 57.5 µM), without a hit: at the top dose activity change, negative = inhibition, actives largely listed as inhibitors. 0.37% of 290,000 active; also: potency is read from the fitted curve at half-maximal effect; % is scaled to controls: 0 for no effect and ±100 for the full control effect
Target sequence (Q27686 whole entry, looked up): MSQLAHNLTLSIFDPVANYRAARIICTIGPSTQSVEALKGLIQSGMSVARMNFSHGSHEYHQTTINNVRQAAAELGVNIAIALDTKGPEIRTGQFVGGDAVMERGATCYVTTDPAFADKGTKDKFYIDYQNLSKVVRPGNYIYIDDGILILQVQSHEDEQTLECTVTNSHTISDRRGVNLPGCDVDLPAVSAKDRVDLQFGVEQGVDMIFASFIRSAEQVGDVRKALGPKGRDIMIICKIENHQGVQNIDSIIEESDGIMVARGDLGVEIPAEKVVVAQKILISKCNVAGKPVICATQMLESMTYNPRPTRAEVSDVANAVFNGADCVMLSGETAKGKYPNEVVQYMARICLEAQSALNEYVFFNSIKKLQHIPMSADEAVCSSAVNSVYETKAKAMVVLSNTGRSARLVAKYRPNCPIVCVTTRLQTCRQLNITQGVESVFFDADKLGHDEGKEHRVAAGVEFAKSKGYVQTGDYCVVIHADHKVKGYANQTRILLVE
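ATP generated from ADP (0.1 mM) and PEP (0.5 mM) by 0.1 nM LmPK over 1 h at room temperature (pH 7.2 imidazole buffer) was detected by coupled luciferase luminescence. Values were normalized to uninhibited and no-enzyme wells.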
CHX counter: Cycloheximide Counterscreen for Small Molecule Inhibitors of Shiga Toxin. 12% of 300,000 active. max response, %. AID 2314, 2010. cell reporter, cycloheximide protein synthesis inhibition counterscreen; in the data active = max response mostly above about 13%, no sharp cut-off; inactive = mostly below about 14%; also: read at 38.3 µM for the half of the compounds with a filed dose; 0% is about no effect
FBPA Giardia inh: qHTS Assay for Inhibitors of Fructose-1,6-bisphosphate Aldolase from Giardia Lamblia; Potency, µM (highest dose often 59.6 µM), inactives show at the top dose activity, negative = inhibition, hits mostly inhibitors; purified Giardia FBPA; 0.71% of 290,000 active; A8B2U2; also: potency is read from the fitted curve at half-maximal effect; % is scaled to controls: 0 for no effect and ±100 for the full control effect; nearly all actives have a fitted effect of over 55% in size
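Giardia FBPA (40 nM reagent) was preincubated 10 min at RT with compound (up to 57.5 uM final), then substrate plus GAPDH/TPI/NAD/arsenate coupling system with diaphorase/resazurin was added; resorufin fluorescence (525/598 nm) was read after 20 min.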
* hit, by the source's call; ? = inconclusive; . = no result shown; [ ] = remark or other dose. Unless noted, calls follow the shape of the dose curve; as a rule, active = well fitted curve in the direction sought with a large enough effect; inconclusive = small, poorly fitted or top-dose-only effect, or another doubt; inactive = no such curve, though single readings can be large; an effect the other way counts as inactive or inconclusive.

SMILES	Sm TGR inh	TbPYK inhibitor	Shiga toxin inh	LmPK inh	CHX counter	FBPA Giardia inh
COc1ccccc1-c1nnc(NC(=O)c2ccc(S(=O)(=O)N3CCOCC3)cc2)o1	3%	-1%	5	2%	-1	.
CC(C)CC(=O)Nc1cccc(-c2nc3ccccc3[nH]2)c1	-2%	-28%	16	-4%	14*	-6%
COc1ccc(Nc2c3ccccc3nc3ccccc23)cc1	-4%	-4%	44*	7%	22*	-19%
CCN(CC)Cc1c(-c2ccccc2)[nH]c2ccc(C)cc2c1=O	3%	-1%	35*	7%	29*	-6%
Nc1nnc(-c2ccccc2[N+](=O)[O-])o1	1%	-3%	-9	-12%	-2	1%
COc1ccccc1N1CCN(/N=C/C=C/c2ccccc2[N+](=O)[O-])CC1	7%	-1%	67*	-6%	13	-10%
CC1CCCN(C(=O)c2ccc(NS(=O)(=O)c3cccc([N+](=O)[O-])c3)cc2)C1 (stereo not drawn)	3%	1%	.	.	.	.
CCC(C)(C)NC(=O)CN(Cc1ccco1)C(=O)CCC(=O)Nc1nccs1	3%	-1%	-10	3%	3	19%
CN(CC(=O)N1CCN(c2ncccn2)CC1)S(=O)(=O)c1ccc(Cl)cc1	-17%	2%	11	12%	21*	2%
Cc1ccc2nc3c(cc2c1)CN(Cc1ccco1)C(=NCC1CCCO1)S3 (stereo not drawn)	?	-2%	-5	1%	-1	3%
CCOC(=O)C1CCCN(C(=O)c2ccc(Cl)cc2)C1 (stereo not drawn)	.	2%	-8	0%	-2	5%
CSc1nc(=NC(C)=O)ss1	?	-26%	68*	-5%	33*	?
Cc1ccc(-n2c(=O)c3c(c4cc(C)ccc4n3C)n(CC(=O)N3CCCC3)c2=O)cc1	1%	-1%	.	.	.	.
O=C(N1CCCC1)C(F)(F)Oc1ccc(F)cc1	0%	-3%	32*	-3%	14	1%
Cc1ccc2nc(N3CCN(C)CC3)c(C#N)cc2c1	2%	-16%	53	0%	33*	-5%
CCC1CCCCN1S(=O)(=O)c1ccc2c(c1)CCN2C(=O)C1CCC1 (stereo not drawn)	-1%	0%	-15	4%	-1	-1%
O=C(CCN1CCc2ccccc2C(c2ccccc2)C1)c1ccc2c(c1)OCCO2 (stereo not drawn)	0.56µM*	?	25	-1%	19*	-15%
O=C(Cc1ccc(Cl)cc1)N1CCN(c2ccccc2)CC1	3%	3%	63	1%	31*	6%
O=S(=O)(c1ccccc1)c1nc(-c2ccccc2F)oc1N1CCOCC1	-12%	2%	.	.	.	.
Cc1ccc(S(=O)(=O)Nc2cc(Cl)c(O)c3ncccc23)cc1	16µM*	-22%	13	8%	-2	-24%
COc1cccc(OCc2cc(C(=O)N(Cc3ccccc3)CC3CC3)no2)c1	13%	-7%	-7	7%	9	3%
COc1ccc(CC(=O)Nc2cccc(-c3csc(C)n3)c2)cc1	-28%	-3%	37	1%	16	-2%
O=C(c1cccc(S(=O)(=O)N2CCOCC2)c1)N1CCCc2ccccc21	?	1%	-4	4%	-3	5%
COC(=O)c1sccc1NC(=O)c1ccccc1C(=O)O	.	1%	.	.	.	.
CC(C)(O)C(=O)N=Nc1c(O)[nH]c2ccccc12	9%[57.1 µM]	-4%	61*	-8%	33*	0%
CCOc1ccccc1OCCCOc1ccc(C)cc1Br	16%	-2%	70*	-3%	41*	-1%
CC(C)(CCl)C(=O)Nc1ccc(C(F)(F)F)cc1	-18%	9%	26	-2%	28*	-8%

High-throughput results: PubChem BioAssay, National Center for Advancing Translational Sciences (NCATS)
